DT40 TDP1 CPT: DT40-hTDP1 cell growth loss with CPT. chicken DT40 Tdp1-/-;hTDP1 cells + 20 nM CPT, ATP luminescence, 48 h. Potency, µM (highest dose often 46.2 µM), inactives show top-dose activity change, negative = growth inhibition, actives largely listed as inhibitors. 420,000 tested, 12% active; further: potency means the concentration at half of the fitted maximal effect; nearly all actives have a fitted effect of over 55% in size
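Chicken DT40 Tdp1-/- cells complemented with human TDP1, 400 cells/well, exposed to compounds plus 20 nM camptothecin for at least 48 h at 37 C; viability read as ATP content by CellTiter-Glo luminescence.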
IL1B secr inh: inflammasome signaling inhibition, IL-1 beta readout; AID 743279; THP-1 LPS/ATP IL-1B secretion, AlphaLISA, 16 h; active compounds read low; 360,000 tested, 4.7% active; activity change, % at 57.5 µM; in the data active means activity change below about -50%; inconclusive means mostly about -30% to -49%
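THP-1 cells pretreated 1 hr with compounds (up to 57.5 uM final), then stimulated with LPS (250 ng/mL final) plus ATP (1.25 mM final); secreted IL-1B measured by AlphaLISA after 16 hr, decreased signal indicating inhibition.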
ALOX12 inh: blocks human arachidonate 12S-lipoxygenase; Potency, µM (series often up to 108 µM), for the others: at the highest dose activity change, negative = inhibition, most hits filed as inhibitors; purified 12hLO, xylenol orange hydroperoxide absorbance; P18054; 580,000 tested, 1.1% active; further: potency means the concentration at half of the fitted maximal effect
Target sequence (P18054 whole entry, looked up): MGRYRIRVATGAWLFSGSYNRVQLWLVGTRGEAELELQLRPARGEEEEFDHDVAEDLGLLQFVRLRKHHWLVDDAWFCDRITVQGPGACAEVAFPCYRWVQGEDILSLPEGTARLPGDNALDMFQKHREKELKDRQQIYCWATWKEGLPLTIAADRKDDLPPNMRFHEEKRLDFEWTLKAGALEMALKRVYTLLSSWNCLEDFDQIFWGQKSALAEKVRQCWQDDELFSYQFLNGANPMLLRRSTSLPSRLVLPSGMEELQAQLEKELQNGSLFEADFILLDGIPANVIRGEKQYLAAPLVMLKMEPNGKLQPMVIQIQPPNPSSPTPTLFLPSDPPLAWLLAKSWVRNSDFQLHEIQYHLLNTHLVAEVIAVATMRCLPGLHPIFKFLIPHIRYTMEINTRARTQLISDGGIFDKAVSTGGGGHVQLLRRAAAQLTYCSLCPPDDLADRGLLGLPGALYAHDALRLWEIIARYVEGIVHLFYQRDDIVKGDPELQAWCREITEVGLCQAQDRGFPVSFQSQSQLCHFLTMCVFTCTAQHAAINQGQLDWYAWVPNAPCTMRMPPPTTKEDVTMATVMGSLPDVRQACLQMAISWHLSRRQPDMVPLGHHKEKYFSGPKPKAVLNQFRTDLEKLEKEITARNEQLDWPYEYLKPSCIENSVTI
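Purified human 12hLO (150 nM final) in 25 mM Hepes, 0.01% Triton X-100, pH 7.0 was preincubated 15 min at room temperature with compound. Then 40 uM arachidonic acid was added, 30 min. Hydroperoxide was read by Fe-XO absorbance ratio 573/405 nm.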
DT40 TDP1 no CPT: qHTS for Inhibitors of human tyrosyl-DNA phosphodiesterase 1 (TDP1): qHTS in cells in absence of CPT | DT40 Tdp1-/- hTDP1 cells, no CPT, ATP luminescence, 48 h | Potency, µM (titrated, usually from 46.2 µM), for inactives: top-dose activity change, negative = growth inhibition, most hits filed as inhibitors | 420,000 tested, 15% active; further: potency means the concentration at half of the fitted maximal effect; nearly all actives have a fitted effect of over 55% in size
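No-CPT arm: Tdp1-/-;hTDP1 DT40 cells (400/well) plus compounds, incubated ≥48 hr at 37 °C. Readout CellTiter-Glo luminescence.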
HT1080 IDH1KD tx: HT-1080 IDH1 knockdown cell toxicity (counter line). HT-1080 IDH1 knockdown viability, ATP luminescence, 48 h. Potency, µM (series often up to 46.1 µM), inactives show at the highest dose activity, negative = toxicity, hits mostly cytotoxic. 360,000 tested, 2% active;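 further: potency means the concentration at half of the fitted maximal effect; 0% = DMSO wells and -100% = cell-free medium wells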
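Using the IDH1-knockdown HT-1080 line run in the same batch and compound series as the NT line, viability after 48 h at 37 °C was determined by CellTiter-Glo luminescence and expressed as % activity.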
HT1080NT lethal: kills 2HG-producing HT-1080-NT fibrosarcoma cells. HT-1080-NT fibrosarcoma viability, CellTiter-Glo ATP luminescence, 48 h. Potency, µM (titrated, usually from 46.1 µM), inactives show top-dose activity, negative = less viability, usual class: cytotoxic. 360,000 tested, 1.6% active;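 further: NT is the 2HG producing partner of a matched IDH1 knockdown line; potency means the concentration at half of the fitted maximal effect; 0% = DMSO-treated cells and -100% = media-only wells without cells; nearly all actives have a fitted effect of over 55% in size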
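HT-1080-NT fibrosarcoma cells (2HG-overproducing), 750 cells/well in RPMI with 5% FBS, dosed after 2 h and incubated 48 h at 37C. CellTiter-Glo luminescence normalized to DMSO and no-cell wells; concentration-response curves fitted and classed.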
Numbers without * were called inactive; ? = inconclusive; . = no result shown; [ ] = remark or other dose. The full list was thinned out, with hits kept by preference. Unless noted, the call rests on the fitted dose curve; in most records, active means well fitted curve in the direction sought with a large enough effect; inconclusive means small, poorly fitted or top-dose-only effect, or another doubt; inactive means no such curve, though single readings can be large; an effect the other way counts as inactive or inconclusive. Unless noted, on the % scale 0 is the no-effect control and ±100 the full control effect.

SMILES	DT40 TDP1 CPT	IL1B secr inh	ALOX12 inh	DT40 TDP1 no CPT	HT1080 IDH1KD tx	HT1080NT lethal
O=C(NCCn1cccc1-c1nc(-c2ccc3c(c2)OCO3)no1)c1ccc2c(c1)OCO2	.	.	30%	.	.	.
CC(=O)c1cccc(Nc2nc(-c3ccccc3)cs2)c1	?	-1	-25%	?	-17%	-21%
COc1cc(Br)cc2cc(C(=O)N3c4ccccc4CC3C)c(=O)oc12 (stereo not given)	.	.	-7%	.	.	.
CN(C)c1cc(C(=O)NC(C2CC2)C2CC2)ccn1	.	.	13%	.	.	.
CC(=O)N1CC(C)Sc2ccc(S(=O)(=O)NCCc3ccccc3)cc21 (stereo not given)	13µM*	53	-11%	10µM*	-16%	-12%
COC(=O)C1=CN(c2ccc3c(c2)OCO3)C(N)=C(C#N)C1c1ccccc1 (stereo not given)	5.2µM*	-19	?	5.8µM*	12µM*	18µM*
O=C(NCc1ccccc1Cl)c1cnc(N2CCOCC2)c2ccccc12	?	.	-21%	?	.	.
CN1C(=O)c2ccccc2Sc2ccc(NC(=O)COc3ccccc3)cc21	4.1µM*	.	-9%	2.9µM*	.	.
CC(C)C(=O)Nc1ccc(Br)cc1F	.	.	-8%	.	.	.
CCCN1CCC(=O)N([C@H](CSc2ccccc2)CC(C)C)CC1	?	-2	-11%	?	0%	0%
CCCOc1ccc(CSc2ncn[nH]2)cc1	4.6µM*	-22	11%	5.8µM*	13%	7%
Cc1cccc(Nc2nc(N)nc(CN3CC[C@@](O)(C4CCC4)[C@H](C)C3)n2)c1	.	.	47%	.	.	.
Cc1ccccc1NC(=O)CN1CCc2ccccc2C1	3%	19	11%	-24%	4%	11%
C[C@H]1CN([C@@H](C)CO)C(=O)c2cc(NC(=O)C3CCCCC3)ccc2O[C@H]1CN(C)S(=O)(=O)c1ccccc1	21µM*	-6	?	?	5%	1%
CCN(C[C@H]1N[C@@](CC)(C(=O)OC)[C@H]2C(=O)N(Cc3ccccc3)C(=O)[C@@H]12)S(=O)(=O)c1ccc(F)cc1	?	-16	-2%	21µM*	4%	2%
Cc1cc(C)nc(-n2nc(C)cc2NC(=O)CN2CCCC(C)C2)n1 (stereo not given)	?	-15	14%	?	2µM*	1.3µM*
O=S(=O)(c1ccccc1)c1nnn2c1nc(NC1CCN(Cc3ccccc3)CC1)c1ccccc12	5.8µM*	?	0%	8.2µM*	-1%	-11%
N#Cc1nc(Cc2cccc3ccccc23)oc1N1CCCC1	.	.	-32%	.	.	.
CCOC(=O)c1ccc(NC(=S)NC(=O)c2cncc(Br)c2)cc1	-19%	22	-13%	-15%	7%	8%
COc1cccc(C=C(C(C)=O)C(=O)c2ccccc2)c1	21µM*	-113*	-10%	15µM*	16µM*	?
Cc1occc1C(=O)N/N=C/c1sc(N2CCOCC2)nc1-c1ccccc1	11%	-26	-1%	1%	-2%	1%
N#CC1=C(c2ccc(-c3ccccc3)cc2)COC1=O	-5%	?	50µM*	-29%	-5%	15%
CCNS(=O)(=O)c1ccc(NC(=O)c2cccc(NC(=O)C(CC)CC)c2)cc1	.	.	-13%	.	.	.
CCOC(=O)c1oc2cc(O)c(CC)cc2c(=O)c1-c1ccc2c(c1)OCCO2	-12%	-14	?	-23%	3%	-18%
Cc1onc(-c2ccccc2Cl)c1C(=O)NCc1cccnc1	-17%	-14	-27%	0%	-2%	-1%
SMILES	DT40 TDP1 CPT	IL1B secr inh	ALOX12 inh	DT40 TDP1 no CPT	HT1080 IDH1KD tx	HT1080NT lethal
Cc1cc(CNC(=O)c2ccc(CN3CCCCC3)cc2)ccc1F	.	.	-9%	.	.	.
CCOC(=O)c1c(-c2ccccc2)csc1NC(=O)COc1ccc2c(C)cc(=O)oc2c1	?	-20	-2%	12µM*	22%	17%
O=C(CSc1ncc(CO)n1Cc1ccccc1)Nc1ccc(C(F)(F)F)cc1	15µM*	.	?	23µM*	.	.
CCN(Cc1cccs1)C(=O)Cc1c[nH]c2ccccc12	.	.	7%	.	.	.
O=C(NCC(=O)N1CCN(S(=O)(=O)c2ccccc2F)CC1)c1ccc2c(c1)OCO2	-2%	-9	0%	-28%	-2%	-3%
CS(=O)(=O)c1nc([N+](=O)[O-])nn1CCCc1ccccc1	6.5µM*	-103*	.	13µM*	?	?
Cc1c(-c2ccc(F)cc2)[nH]c2ccc(CNC(=O)CN3CCOC3=O)cc12	.	.	7%	.	.	.
CN(Cc1ccc(F)cc1)C(=O)C(Cc1ccccc1)NC(=O)c1ccccc1 (stereo not given)	?	-18	-25%	18µM*	1%	-4%
Nc1[nH]c(C(=O)c2ccccc2)c(-c2ccccc2C(F)(F)F)c1C(=O)c1c[nH]c2ccccc12	.	.	-3%	.	.	.
COc1ccc(-c2nc3ccc(NC(=O)COC(C)=O)cc3c(=O)n2Cc2ccccc2)cc1COc1ccc(NC(C)=O)cc1	?	.	.	11µM*	-7%	-13%
O=C(COC(=O)CSc1ccc([N+](=O)[O-])cc1)NCCC1=CCCCC1	-4%	3	?	9%	-7%	4%
COc1ccc(C2CC(c3cccs3)=NN2C(=O)CSC2=NCCS2)cc1 (stereo not given)	-41%	-81*	-1%	?	-17%	-14%
Cc1ccc(-n2ncc3c(SCc4cccnc4)ncnc32)c(C)c1	16µM*	-13	15%	12µM*	?	?
CCCOc1c(Cl)cc(/C=C(/C#N)C(=O)OC)cc1OCC	.	.	9%	.	.	.
CCOC(=O)Cn1c(COc2ccccc2OC)[n+](C)c2ccccc21	?	23	53%	-5%	11%	-6%
CCOc1ccc(NC(=O)c2sc3nc4n(c(=O)c3c2C)CCCC4)cc1	21µM*	.	12%	13µM*	.	.
CCOc1ccc(C(=O)Nc2cc(-c3nc4cc(OC)ccc4o3)ccc2C)cc1[N+](=O)[O-]	.	.	-11%	.	.	.
Nc1nc(-c2ccc(Br)cc2)cs1	-10%	0	45µM*	-13%	-8%	-6%
CCCC(=O)N1CCC2(CC1)CC(N(Cc1ccc(F)cc1)C1CC1)CCO2 (stereo not given)	.	.	-5%	.	.	.
CCOc1ccc(C2C(=O)N(C3CCCCC3)CC(=O)N2CCc2ccccc2)cc1OC (stereo not given)	?	.	-18%	?	.	.
CSC1=C(C#N)C(c2ccccc2Cl)C2=C(N1)c1ccccc1C2=O (stereo not given)	23µM*	-98*	-11%	18µM*	7%	-2%
CCc1nc(SCC(=O)N2CCCCC2)c2c(=O)n(C)c(=O)n(C)c2n1	-11%	6	7%	-13%	-1%	2%

Screening results from PubChem.
